This excerpt belongs to a sample that is enriched for hits.
Cycloheximide cs = counter-screen hit for Shiga toxin inhibitors, cycloheximide. cell reporter, cycloheximide protein synthesis inhibition counterscreen. max response, %. hit rate 12% among 300,000; in the data active = max response mostly above about 13%, no sharp cut-off; inactive = mostly below about 14%; also: read at 38.3 µM for the half of the compounds with a filed dose; 0% is about no effect
Shiga toxin inh = inhibitors of Shiga toxin in Vero cells; Vero cells, Shiga toxin protein synthesis inhibition reporter; inhibition, % at 38.7 µM; hit rate 9.2% among 290,000; AID 2315; in the data active = inhibition mostly above about 28%, no sharp cut-off; inactive = mostly below about 43%; also: 0% is about no effect
AmpC inh detg = AmpC beta-lactamase inhibition with detergent present | P00811 | Potency, µM (top dose mostly 114 µM), inactives show at the highest dose activity change, negative = inhibition, hits mostly inhibitors | AID 485294 | hit rate 0.041% among 370,000 | AmpC hydrolysis of nitrocefin, absorbance 480 nm, 0.01% Triton;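 also: potency is read from the fitted curve at half-maximal effect; 0% = no-compound wells and -100% = no-enzyme wells; nearly all actives have a fitted effect of over 25% in size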
Target sequence (P00811 whole entry, looked up): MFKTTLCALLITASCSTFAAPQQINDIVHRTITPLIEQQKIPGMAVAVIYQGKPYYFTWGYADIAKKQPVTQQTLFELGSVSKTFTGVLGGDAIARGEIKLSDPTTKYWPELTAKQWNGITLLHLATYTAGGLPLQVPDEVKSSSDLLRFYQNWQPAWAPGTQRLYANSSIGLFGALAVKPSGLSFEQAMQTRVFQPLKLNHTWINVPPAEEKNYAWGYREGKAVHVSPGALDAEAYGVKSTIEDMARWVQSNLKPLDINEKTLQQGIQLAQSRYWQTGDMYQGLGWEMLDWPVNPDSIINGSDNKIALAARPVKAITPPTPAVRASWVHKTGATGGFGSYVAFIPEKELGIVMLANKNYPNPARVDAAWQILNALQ
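AmpC (5.3 nM in the dispensed reagent) in 20 mM phosphate pH 7.0 with 0.01% (detergent screen) or 0.0001% Triton X-100 was preincubated with compounds for 15 min at room temperature. Nitrocefin was then added from an 800 uM solution, and hydrolysis was followed at 480 nm.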
SARS PLP yeast = blocks SARS-CoV papain-like protease in a yeast assay; S. cerevisiae expressing SARS-CoV PLpro, growth rescue; Potency, µM (series often up to 32.9 µM), for the others: at the top dose activity, positive = growth rescue, most hits filed as activators; hit rate 0.19% among 330,000; calls by dose curve; also: potency is read from the fitted curve at half-maximal effect; 0% is about no effect; nearly all actives have a fitted effect of over 55% in size
AmpC no deterg = inhibitors of E. coli AmpC beta-lactamase without detergent | AID 485341 | AmpC nitrocefin hydrolysis, absorbance 480 nm, 0.0001% Triton | P00811 | hit rate 0.52% among 330,000 | Potency, µM (doses to about 57.1 µM), without a hit: at the top dose activity change, negative = inhibition, most hits filed as inhibitors;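 also: potency is read from the fitted curve at half-maximal effect; plate controls were no compound for no effect and no enzyme for full effect; nearly all actives have a fitted effect of over 20% in size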
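20 mM phosphate pH 7.0 + 0.01% (detergent screen) or 0.0001% Triton X-100; 5.3 nM AmpC reagent; cpd preinc 15 min RT; nitrocefin (800 uM stock) to start; A480 q20 s × 4 min; Activity was normalised to no-enzyme and no-compound control wells.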
AMA1-RON2 inh = AMA1-RON2 (P. falciparum) interaction inhibition | AlphaScreen AMA1-biotinylated RON2 peptide binding | Potency, µM (titrated, usually from 58.2 µM), without a hit: at the top dose activity change, negative = inhibition, hits mostly inhibitors | hit rate 0.2% among 360,000 | AID 720542;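 also: potency is read from the fitted curve at half-maximal effect; 0% = vehicle wells and -100% = peptide control; nearly all actives have a fitted effect of over 45% in size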
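AMA1 (3D7) with his tag at 25 nM final met compounds first, then biotinylated RON2 peptide at 25 nM; detection used donor plus acceptor beads, 10 µg/mL apiece, read by AlphaScreen after 30 min at room temperature.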
The depositor's hits bear a star; [ ] = remark or other dose. Unless noted, calls follow the shape of the dose curve; as a rule, active = well fitted curve in the direction sought with a large enough effect; inconclusive = small, poorly fitted or top-dose-only effect, or another doubt; inactive = no such curve, though single readings can be large; an effect the other way counts as inactive or inconclusive.

For Cc1ccnc(SCc2ccc(C(=O)O)cc2)n1 the results were Cycloheximide cs -2, Shiga toxin inh -9, AmpC inh detg inconclusive, SARS PLP yeast -1%, AmpC no deterg -5% and AMA1-RON2 inh -4%.
N#Cc1c(-c2c(Cl)cccc2Cl)noc1/C=C/Nc1ccc(C(=O)O)cc1 was read as Cycloheximide cs -5, Shiga toxin inh 2, AmpC inh detg 2%, SARS PLP yeast 3%, AmpC no deterg 18µM* and AMA1-RON2 inh 14%.
Cc1c(C(=O)Nc2ccc(F)cc2)cn2c(nc3ccccc32)c1C#N was read as Cycloheximide cs 0, Shiga toxin inh -9, AmpC inh detg inconclusive, SARS PLP yeast 0%, AmpC no deterg -42% and AMA1-RON2 inh 8%.
Screening CC1(CCc2ccccc2)NC(=O)N(CC(=O)N2CC(=O)Nc3ccccc32)C1=O (configuration not stated) returned Cycloheximide cs 7, Shiga toxin inh 14, AmpC inh detg -3%, SARS PLP yeast 0%, AmpC no deterg 13% and AMA1-RON2 inh -4%.
`O=C1CN(C(=O)CSc2nc(-c3ccccc3)cs2)c2ccccc2N1` gave Cycloheximide cs -1, Shiga toxin inh 8, AmpC inh detg -9%, SARS PLP yeast 3%, AmpC no deterg -47% and AMA1-RON2 inh 12%[11.6 µM].
CCn1c(=S)sc2c(=O)n(-c3ccccc3)c(SC)nc21 was read as Cycloheximide cs 1, Shiga toxin inh -6, AmpC inh detg -1%, SARS PLP yeast -7%, AmpC no deterg -9% and AMA1-RON2 inh -2%.
Screening Cc1ccc(CSc2n[nH]c(N)n2)cc1 returned Cycloheximide cs 22*, Shiga toxin inh -5, AmpC inh detg -3%, SARS PLP yeast 1%, AmpC no deterg -7% and AMA1-RON2 inh -13%.
`Cc1ccsc1/C=N/NC(=O)C(=O)NCC(C)C` gave Cycloheximide cs 41*, Shiga toxin inh 76*, AmpC inh detg 8%, SARS PLP yeast 0%, AmpC no deterg -9% and AMA1-RON2 inh -8%.
O=C(CC(Nc1ccccc1Cl)C(=O)O)c1ccccc1 (configuration not stated) was read as Cycloheximide cs 68*, Shiga toxin inh 91*, AmpC inh detg 7%, SARS PLP yeast -1%, AmpC no deterg -21% and AMA1-RON2 inh 21%.
Screening NS(=O)(=O)c1ccc2nc(NC(=O)c3ccc4ncsc4c3)sc2c1 returned Cycloheximide cs 9.3*, Shiga toxin inh 33, AmpC inh detg 3%, SARS PLP yeast 0%, AmpC no deterg -18% and AMA1-RON2 inh 25%.
`O=C(COc1ccc(Br)cc1)Nc1ccccc1C(=O)NC1CC1` gave AmpC inh detg inconclusive, SARS PLP yeast 2%, AmpC no deterg 3.2µM* and AMA1-RON2 inh 1%.
For CCSc1ccc(-c2ccc(C)cc2)nn1 the results were Cycloheximide cs 28*, Shiga toxin inh 65*, AmpC inh detg inconclusive, SARS PLP yeast 3%, AmpC no deterg -12% and AMA1-RON2 inh -8%.
For CN(C)c1ccc(C(=O)c2ccc(N(C)C)c(N)c2)cc1N the results were Cycloheximide cs 28*, Shiga toxin inh 75, AmpC inh detg inconclusive, SARS PLP yeast -2%, AmpC no deterg 1% and AMA1-RON2 inh -14%.
For Cc1oc(-c2ccccc2)nc1CS(=O)CC(=O)NC1CCCCCC1 (configuration not stated) the results were Cycloheximide cs 6, Shiga toxin inh 3, AmpC inh detg -10%, SARS PLP yeast 1%, AmpC no deterg 52% and AMA1-RON2 inh 0%.
For O=C(COc1ccc2ccccc2c1)Nc1ccc(S(=O)(=O)N2CCCCCC2)cc1 the results were Cycloheximide cs -5, Shiga toxin inh 10, AmpC inh detg 1%, SARS PLP yeast -2%, AmpC no deterg 18µM* and AMA1-RON2 inh -12%.
`CCOC(=O)Cc1csc(NC(=O)c2ccc(Br)cc2)n1` gave Cycloheximide cs 8, Shiga toxin inh 40, AmpC inh detg inconclusive, SARS PLP yeast -12%, AmpC no deterg -30% and AMA1-RON2 inh 45%.

Screening data from PubChem BioAssay.
